We go through 37 molecules from PubChem BioAssay (NCATS).

Results filed as inconclusive are left out. The source made the active and inactive calls. The call rests on the fitted dose curve; in most records, active means well fitted curve in the direction sought with a large enough effect; inconclusive means small, poorly fitted or top-dose-only effect, or another doubt; inactive means no such curve, though single readings can be large; an effect the other way counts as inactive or inconclusive.

Protein phosphatase 1D (Homo sapiens), sequence (O15297 whole entry, looked up): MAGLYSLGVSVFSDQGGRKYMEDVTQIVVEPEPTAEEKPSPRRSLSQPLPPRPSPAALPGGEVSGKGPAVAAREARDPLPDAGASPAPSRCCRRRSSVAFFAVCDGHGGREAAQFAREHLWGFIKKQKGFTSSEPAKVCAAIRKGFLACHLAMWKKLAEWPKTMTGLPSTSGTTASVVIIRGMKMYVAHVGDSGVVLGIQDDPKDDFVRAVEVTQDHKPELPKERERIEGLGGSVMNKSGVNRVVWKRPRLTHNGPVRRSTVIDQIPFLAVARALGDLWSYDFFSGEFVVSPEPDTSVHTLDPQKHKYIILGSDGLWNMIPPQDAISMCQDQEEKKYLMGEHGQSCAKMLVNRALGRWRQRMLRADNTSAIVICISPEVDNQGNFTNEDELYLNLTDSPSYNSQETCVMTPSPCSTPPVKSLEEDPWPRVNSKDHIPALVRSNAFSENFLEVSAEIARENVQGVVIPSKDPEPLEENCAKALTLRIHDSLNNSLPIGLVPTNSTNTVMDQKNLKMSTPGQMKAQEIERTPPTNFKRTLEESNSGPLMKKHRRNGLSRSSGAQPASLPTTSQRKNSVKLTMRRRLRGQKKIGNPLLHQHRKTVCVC

For the first test, the target named is Protein phosphatase 1D (Homo sapiens) (UniProt O15297). The test can be described thus: RapidFire Mass Spectrometry qHTS Assay for Modulators of WT P53-Induced Phosphatase 1 (WIP1) (AID 1347424).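 Further: plate controls were DMSO wells for no effect and GSK830371 inhibitor control at 10 µM for full effect.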 As to conditions: WIP1 dephosphorylation of phosphopeptide, RapidFire MS; series mostly up to 63 µM; activity change, negative = inhibition: at the top concentration. An outline of the steps:
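RapidFire MS readout of dephosphorylated VEPPL-S-QETFS product, with 1 uM isotope-labelled peptide standard. Reaction: 10 nM WIP1, 2 uM phosphopeptide substrate, 5 min, room temperature, after 1 h compound preincubation; stopped with 0.5% formic acid.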
As for `CCCCOC(=O)CCCCCCCCC(=O)OCCCC`, the “activity change, negative = inhibition” value was 3.15% (inactive).
With `NCC[C@H](O)C(=O)N[C@@H]1C[C@H](N)[C@@H](O[C@H]2O[C@H](CN)[C@@H](O)[C@H](O)[C@@H]2O)[C@H](O)[C@@H]1O[C@H]1O[C@H](CO)[C@@H](O)[C@H](N)[C@@H]1O`, the activity change, negative = inhibition was 3.64% [at 0.505 µM] (inactive).
The same measure, in the same setting: the result for `NC(=O)NS(=O)(=O)c1ccc(Cl)cc1` reads 2.99% (inactive).
For `COc1ccc2cc(C=O)ccc2c1`, the “activity change, negative = inhibition” value was -3.63% (inactive).
Regarding `COc1cc(/C=C/C(N)=O)cc(OC)c1OC`, the “activity change, negative = inhibition” value was 1.36% (inactive).
Turning to `Nc1ncnc2nc[nH]c12`, the “activity change, negative = inhibition” value was -4.04% (inactive).
On the same count and under the same terms, the result for `CCN(CC)CCOc1ccc(/C(=C(\Cl)c2ccccc2)c2ccccc2)cc1` reads 38.1% (inactive); that for `CC(=O)[C@H]1CC[C@H]2[C@@H]3C=CC4=CC(=O)CC[C@@]4(C)[C@@H]3CC[C@]12C`, 18.1% (inactive).
`O=C(OCC(COC(=O)c1cccnc1)(COC(=O)c1cccnc1)COC(=O)c1cccnc1)c1cccnc1`: the “activity change, negative = inhibition” value is 17.3% (inactive).
As for `CCC(CN)=C(c1ccccc1)c1ccccc1`, the “activity change, negative = inhibition” value is 43.3% (inactive).
Same read-out and setting: the result for `CN1C(CSCC(F)(F)F)Nc2cc(Cl)c(S(N)(=O)=O)cc2S1(=O)=O` (centres undefined) reads -1.61% (inactive).
Same read-out and setting: under `COc1ccc2nc(SCc3ncc(C)c(OC)c3C)[nH]c2c1` stands -0.879% (inactive); under `O=C1CC2(CCCC2)CC(=O)N1CCNCC1COc2ccccc2O1` (centres undefined), -2.7% (inactive).
On to `CN(CC1(C)CCCO1)S(=O)(=O)c1ccc(Cl)c(S(N)(=O)=O)c1` (centres undefined), for which the “activity change, negative = inhibition” value was 5.54% (inactive).
Still for that read-out and setting: under `CCCCC(O)/C=C(C)/C=C/C=C/C(=O)N1CCCC1=O` (centres undefined) stands 17.7% (inactive); under `O=C(O)c1ccccc1Nc1cc(Cl)ccc1C(=O)O`, -0.155% [at 26.6 µM] (inactive).
Still for that read-out and setting: the result for `CCCC(=O)O[C@]1(C(=O)COC(=O)CC)CC[C@H]2[C@@H]3CCC4=CC(=O)CC[C@]4(C)[C@H]3[C@@H](O)C[C@@]21C` reads -1.13% [at 26.6 µM] (inactive).
On the same count and under the same terms, the result for `CC(=O)c1cc2ccccc2s1` reads -0.951% (inactive); that for `Cc1ccc(Cl)c(OCC(O)CNC(C)(C)C)c1` (centres undefined), 14.6% (inactive); that for `COc1ccc(CCC(C)=O)cc1`, -11% (inactive).
Turning to `COCCOCC(OC)OC`, the “activity change, negative = inhibition” value was -3.37% (inactive).
The same measure, in the same setting: the result for `Cc1cc(CCCOc2c(C)cc(-c3noc(C(F)(F)F)n3)cc2C)on1` reads 48% (inactive); that for `CN1N=C(C(N)=O)CCC1=O`, -1.98% (inactive).
For `Cc1nc(N)nc(N)c1-c1ccc(Cl)c(Cl)c1`, the “activity change, negative = inhibition” value was 9.79% (inactive).
On to `O=S(=O)(O)c1ccc2nc(-c3ccccc3)[nH]c2c1`, for which the “activity change, negative = inhibition” value is 2.36% (inactive).
Regarding `CC(=O)[C@@]1(O)CC[C@H]2[C@@H]3C[C@H](C)C4=CC(=O)CC[C@]4(C)[C@H]3CC[C@@]21C`, the “activity change, negative = inhibition” value was 23.4% (inactive).
The same measure, in the same setting: the result for `Cc1ccccc1N1CCN(CCc2nnc3n2CCCC3)CC1` reads -0.96% (inactive).
With `O=C1[C@@H]2[C@H]3CC[C@H](C3)[C@@H]2C(=O)N1CCCCN1CCN(c2ncccn2)CC1`, the “activity change, negative = inhibition” value is 5.94% (inactive).
In the case of `O=C(O)[C@@H](O)[C@H](O)[C@H](O)[C@@H](O)C(=O)O`, the “activity change, negative = inhibition” value was -1.1% (inactive).
On to `OCc1cccnc1`, for which the “activity change, negative = inhibition” value is 19.3% (inactive).
With `O=C1c2ccccc2CCc2ccccc21`, the “activity change, negative = inhibition” value is 8.03% (inactive).
Consider `CN1Cc2cc(C(=O)N3CCC(C4CCNCC4)CC3)ccc2N[C@@H](CC(=O)O)C1=O`, for which the “activity change, negative = inhibition” value was -7.29% (inactive).
The same measure, in the same setting: under `CN(C)C(=O)CNC(=O)Cc1ccccc1` stands -29% (inactive); under `C/C(=C(/OCCOc1ccc(Cl)cc1)c1ccc(Cl)cc1Cl)n1ccnc1`, 18.3% (inactive).
`Cc1ccc(-c2ccccc2C#N)cc1`: the “activity change, negative = inhibition” value was 5.19% (inactive).
Turning to `c1ccc2c(c1)CCc1ccccc1N2`, the “activity change, negative = inhibition” value is 9.36% (inactive).
As to `CN(C)CCN(Cc1ccsc1)c1ccccn1`, the “activity change, negative = inhibition” value was 4.75% (inactive).

The target is the same in a further test. The test can be described thus: Rhodamine-PBP qHTS Assay for Modulators of WT P53-Induced Phosphatase 1 (WIP1) (AID 1347425). Further: % of control where 0% means no effect. The note with it: recombinant WIP1, Rhodamine-PBP phosphate fluorescence, real-time; series mostly up to 57.5 µM; activity change, negative = inhibition: at the top concentration. In a few lines: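 Read-out: Rhodamine-PBP fluorescence (ex 525/em 598 nm) for released Pi, read each minute for 11 min after adding 10 uM VEPPL-pS-QETFS; signal taken as f1 minus pre-substrate f0. Enzyme 5 nM WIP1 with 1 hr room-temperature compound preincubation.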
For orientation: In qHTS, concentration-response curves come from the screen itself.
In the case of `CCCCOC(=O)CCCCCCCCC(=O)OCCCC`, the “activity change, negative = inhibition” value is -3.71% (inactive).
With `NCC[C@H](O)C(=O)N[C@@H]1C[C@H](N)[C@@H](O[C@H]2O[C@H](CN)[C@@H](O)[C@H](O)[C@@H]2O)[C@H](O)[C@@H]1O[C@H]1O[C@H](CO)[C@@H](O)[C@H](N)[C@@H]1O`, the activity change, negative = inhibition is 3.01% [at 0.575 µM] (inactive).
For `NC(=O)NS(=O)(=O)c1ccc(Cl)cc1`, the “activity change, negative = inhibition” value is 10.6% (inactive).
Still for that read-out and setting: the result for `COc1ccc2cc(C=O)ccc2c1` reads -11.5% (inactive).
On to `COc1cc(/C=C/C(N)=O)cc(OC)c1OC`, for which the “activity change, negative = inhibition” value is 6.28% (inactive).
Turning to `Nc1ncnc2nc[nH]c12`, the “activity change, negative = inhibition” value was 13.6% (inactive).
Same read-out and setting: the result for `CCN(CC)CCOc1ccc(/C(=C(\Cl)c2ccccc2)c2ccccc2)cc1` reads 26.9% (inactive); that for `CC(=O)[C@H]1CC[C@H]2[C@@H]3C=CC4=CC(=O)CC[C@@]4(C)[C@@H]3CC[C@]12C`, -3.77% (inactive); that for `O=C(OCC(COC(=O)c1cccnc1)(COC(=O)c1cccnc1)COC(=O)c1cccnc1)c1cccnc1`, 8.03% (inactive).
For the molecule `CCC(CN)=C(c1ccccc1)c1ccccc1`, the “activity change, negative = inhibition” value was 30.3% (inactive).
As to `CN1C(CSCC(F)(F)F)Nc2cc(Cl)c(S(N)(=O)=O)cc2S1(=O)=O` (centres undefined), the “activity change, negative = inhibition” value is 2.16% (inactive).
Regarding `COc1ccc2nc(SCc3ncc(C)c(OC)c3C)[nH]c2c1`, the “activity change, negative = inhibition” value is -2.55% (inactive).
The same measure, in the same setting: the result for `O=C1CC2(CCCC2)CC(=O)N1CCNCC1COc2ccccc2O1` (centres undefined) reads 7.03% (inactive).
On the same count and under the same terms, the result for `CN(CC1(C)CCCO1)S(=O)(=O)c1ccc(Cl)c(S(N)(=O)=O)c1` (centres undefined) reads 7.79% (inactive); that for `CCCCC(O)/C=C(C)/C=C/C=C/C(=O)N1CCCC1=O` (centres undefined), 16.8% (inactive); that for `O=C(O)c1ccccc1Nc1cc(Cl)ccc1C(=O)O`, -15.6% [at 23.8 µM] (inactive).
As to `CCCC(=O)O[C@]1(C(=O)COC(=O)CC)CC[C@H]2[C@@H]3CCC4=CC(=O)CC[C@]4(C)[C@H]3[C@@H](O)C[C@@]21C`, the “activity change, negative = inhibition” value is 1.16% [at 23.8 µM] (inactive).
With `CC(=O)c1cc2ccccc2s1`, the “activity change, negative = inhibition” value was 1.9% (inactive).
Turning to `Cc1ccc(Cl)c(OCC(O)CNC(C)(C)C)c1` (centres undefined), the “activity change, negative = inhibition” value is 23.9% (inactive).
For `COc1ccc(CCC(C)=O)cc1`, the “activity change, negative = inhibition” value was 48.6% (inactive).
As to `COCCOCC(OC)OC`, the “activity change, negative = inhibition” value was 3.63% (inactive).
For the molecule `Cc1cc(CCCOc2c(C)cc(-c3noc(C(F)(F)F)n3)cc2C)on1`, the “activity change, negative = inhibition” value is 18.2% (inactive).
On to `CN1N=C(C(N)=O)CCC1=O`, for which the “activity change, negative = inhibition” value was -12% (inactive).
In the case of `Cc1nc(N)nc(N)c1-c1ccc(Cl)c(Cl)c1`, the “activity change, negative = inhibition” value was 11.2% (inactive).
As for `O=S(=O)(O)c1ccc2nc(-c3ccccc3)[nH]c2c1`, the “activity change, negative = inhibition” value was 25.2% (inactive).
With `CC(=O)[C@@]1(O)CC[C@H]2[C@@H]3C[C@H](C)C4=CC(=O)CC[C@]4(C)[C@H]3CC[C@@]21C`, the “activity change, negative = inhibition” value was 27.5% (inactive).
Consider `Cc1ccccc1N1CCN(CCc2nnc3n2CCCC3)CC1`, for which the “activity change, negative = inhibition” value is 2.76% (inactive).
Turning to `O=C1[C@@H]2[C@H]3CC[C@H](C3)[C@@H]2C(=O)N1CCCCN1CCN(c2ncccn2)CC1`, the “activity change, negative = inhibition” value was 6.26% (inactive).
The same measure, in the same setting: the result for `O=C(O)[C@@H](O)[C@H](O)[C@H](O)[C@@H](O)C(=O)O` reads -10.4% (inactive).
With `OCc1cccnc1`, the “activity change, negative = inhibition” value is 12% (inactive).
The same measure, in the same setting: under `O=C1c2ccccc2CCc2ccccc21` stands 17.8% (inactive); under `CN1Cc2cc(C(=O)N3CCC(C4CCNCC4)CC3)ccc2N[C@@H](CC(=O)O)C1=O`, 1.24% (inactive).
For the molecule `CN(C)C(=O)CNC(=O)Cc1ccccc1`, the “activity change, negative = inhibition” value was -4.33% (inactive).
Regarding `C/C(=C(/OCCOc1ccc(Cl)cc1)c1ccc(Cl)cc1Cl)n1ccnc1`, the “activity change, negative = inhibition” value was 12.2% (inactive).
On to `Cc1ccc(-c2ccccc2C#N)cc1`, for which the “activity change, negative = inhibition” value is 2.19% (inactive).
On the same count and under the same terms, the result for `c1ccc2c(c1)CCc1ccccc1N2` reads -9.73% (inactive); that for `CN(C)CCN(Cc1ccsc1)c1ccccn1`, 14.6% (inactive).
